Results filed as inconclusive are left out. Activity calls are given as the source filed them. Unless noted, calls come from the whole dose curve; as a rule, active = well fitted curve in the direction sought with a large enough effect; inconclusive = small, poorly fitted or top-dose-only effect, or another doubt; inactive = no such curve, though single readings can be large; an effect the other way counts as inactive or inconclusive.
Columns and labels:
[1] = qHTS to identify inhibitors of the type 1 interferon - major histocompatibility complex class I in skeletal muscle: primary screen against the NCATS LOPAC collection (AID 1347405); details: iHSKM muscle cells, IFN-b-induced MHC-I HiBiT luminescence, 24 h; series mostly up to 45.9 µM;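 note: human myoblasts with HiBiT tag on endogenous HLA-B stimulated by IFN-beta; lytic HiBiT luminescence reporting HLA-B protein level; % is set by controls: 0 for no effect and ±100 for the full control effect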
Summary of the method: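 HLA-B HiBiT myoblasts, IFN-b 4 ng/ml, dexamethasone-free medium; compounds 7-pt 1:4.3 titration, top 46 uM final; 24 h at 37 C; Nano-Glo HiBiT lytic reagent, 10 min RT, luminescence.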

[2] = qHTS for inhibitors of adenylyl cyclases using a fission yeast platform: a pilot screen against the NCATS LOPAC library (AID 1347410);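 note: plate controls were DMSO vehicle for no effect and DPI positive control for full effect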; details: S. pombe CHP2027, fbp1-GFP fluorescence, 18 h, yeast expressing mammalian AC9 and human GNAS; series mostly up to 57.5 µM
Summary of the method: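 Read-out: fbp1-GFP fluorescence by laser scanning cytometry (488 nm laser), a gain of signal when AC/cAMP-PKA signalling is inhibited. Strain CHP2027 expressing AC9, GNAS and PDE4D2; compounds at up to 57 µM; 18 h, 30C.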

[3] = biological target: Protein phosphatase 1D (Homo sapiens) (UniProt O15297); assay: RapidFire Mass Spectrometry qHTS Assay for Modulators of WT P53-Induced Phosphatase 1 (WIP1) (AID 1347424); details: WIP1 dephosphorylation of phosphopeptide, RapidFire MS; series mostly up to 63 µM;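 note: amount of dephosphorylated VEPPL-S-QETFS peptide product formed by WIP1; plate controls were DMSO wells for no effect and GSK830371 inhibitor control at 10 µM for full effect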
Summary of the method: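 Mass-spectrometric measurement of dephosphorylated peptide after a 5 min room-temperature reaction of 10 nM WIP1 with 2 uM phosphopeptide, following 1 h compound preincubation in 30 mM MgCl2 buffer.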

[4] = biological target: Protein phosphatase 1D (Homo sapiens) (UniProt O15297); assay: Rhodamine-PBP qHTS Assay for Modulators of WT P53-Induced Phosphatase 1 (WIP1) (AID 1347425); details: recombinant WIP1, Rhodamine-PBP phosphate fluorescence, real-time; series mostly up to 57.5 µM; note: % of control where 0% means no effect
Summary of the method: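 Read-out: Rhodamine-PBP fluorescence (ex 525/em 598 nm) for released Pi, read each minute for 11 min after adding 10 uM VEPPL-pS-QETFS; signal taken as f1 minus pre-substrate f0. Enzyme 5 nM WIP1 with 1 hr room-temperature compound preincubation.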

[5] = Validation qHTS assay for inhibitors of Activation Induced Cytidine Deaminase (AID): UDG Counterscreen signal (AID 1347427); details: biochemical UDG counterscreen, fluorescence signal; series mostly up to 115 µM; note: 0% is about no effect
Summary of the method: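 Fluorescence at 560 nm excitation, 665 nm emission reports UDG signal after 250 mM NaOH (2x) addition and 30 min. Enzymes (AID 1 uM, UDG 2 U/mL, at 4/3x) preincubated 10 min with compound, then 4 h with 4x 250 nM DJC20/DJC23 substrate at room temperature.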

[6] = Primary qHTS for inhibitors of La Crosse Virus (LACV) - induced cell death in SH-SY5Y cells (AID 1508616); details: SH-SY5Y LACV cytopathicity rescue, ATP luminescence, 6 d; series mostly up to 4.29 µM;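 note: top concentration of the series differs between compounds; 0% = infected DMSO wells and 100% = uninfected DMSO wells; higher means more rescue of cells from virus-induced death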
Summary of the method: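 Cytopathicity rescue screen: compounds pinned onto SH-SY5Y cells, which are then infected with LACV (MOI 0.01) and held 6 days at 37C. Percent activity is scaled between infected DMSO control and uninfected DMSO control.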

[7] = Counterscreen qHTS for small molecule stabilizers of the endoplasmic reticulum resident proteome: GLuc-NoTag assay (AID 1508627); details: Gaussia luciferase NoTag secretion counterscreen, luminescence, thapsigargin 100 nM for final 4 h; series mostly up to 76.4 µM; note: potency is the fitted concentration of half-maximal effect
Summary of the method: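 Secreted GLuc lacking the SERCaMP modification is measured in SH-SY5Y cells exposed to compound for 19 h and then to thapsigargin (100 nM, 4 h) to deplete ER calcium; hits retested at 11 concentrations, up to 76.6 uM.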

[8] = qHTS to identify inhibitors of the type 1 interferon - major histocompatibility complex class I in skeletal muscle: primary screen against the NCATS Pharmaceutical Collection (AID 1347407); details: human skeletal muscle cells, IFN-b-induced MHC-I HiBiT luminescence, 24 h; series mostly up to 45.9 µM;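 note: luminescence of HiBiT knocked into endogenous HLA-B as interferon-induced MHC class I level; % is set by controls: 0 for no effect and ±100 for the full control effect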
Summary of the method: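 HLA-B HiBiT myoblasts, dexamethasone-free growth medium + 4 ng/ml IFN-b; compounds pinned 1 h after seeding, […] from 46 uM; 24 h, 37 C, 5% CO2; lytic HiBiT detection, 10 min RT, luminescence.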

[9] = biological target: Calcium and integrin-binding protein 1 (Homo sapiens) (UniProt Q99828); assay: Primary qHTS for Identification of Calcium Integrin Binding Protein 1 (CIB1) Competitor (AID 1508620); details: CIB1-GST / FITC-alphaIIb peptide fluorescence polarization; series mostly up to 57.7 µM;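 note: GST tagged CIB1 binding a fluorescein labelled alphaIIb integrin peptide tracer; top concentration of the series differs between compounds; % is set by controls: 0 for no effect and ±100 for the full control effect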
Summary of the method: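 Fluorescence polarization competition: CIB1-GST (1 uM final) preincubated with compound 15 min at room temperature, then FITC-labeled alphaIIb peptide (100 nM final) added for another 15 min. Polarization read at Ex 480/Em 540.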

[10] = A High-Content qHTS Against Drug Library for the Identification of Small Molecules that Inhibit DYT1 Early Onset Primary Dystonia-Associated Cell Pathology (AID 1645839; calls by dose curve); details: HEK293 Flp-In EGFP-delE TorsinA, punctate imaging, 48 h; series mostly up to 46.1 µM
Summary of the method: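 Induced EGFP-delE TorsinA cells are imaged after 48 h of compound treatment. Punctate fusion-protein distribution gives the %pathology value, while nuclei counts flag toxicity. Wild-type EGFP-hTOR1A cells define the normal pattern.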

[11] = Primary qHTS for small molecule stabilizers of the endoplasmic reticulum resident proteome: Secreted ER Calcium Modulated Protein (SERCaMP) assay (AID 1508630); details: SH-SY5Y GLuc-SERCaMP (Gaussia luciferase released on ER calcium loss) secretion, thapsigargin, luminescence; series mostly up to 38.4 µM; note: % is set by controls: 0 for no effect and ±100 for the full control effect
Summary of the method: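 The SH-SY5Y reporter protocol was run at 3 concentrations up to 38.3 uM (primary) or 11 concentrations (follow-up): 16 h compound, 100 nM thapsigargin for 4 h, then extracellular luciferase luminescence.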

[12] = qHTS to identify inhibitors of the type 1 interferon - major histocompatibility complex class I in skeletal muscle: primary screen against the NCATS Mechanism Interrogation Plate v5.0 (MIPE) Libary (AID 1347411); details: iHSKM cells + IFN-b, HiBiT-tagged MHC-I luminescence, 24 h; series mostly up to 45.8 µM; note: nearly all actives have a fitted effect of over 65% in size; note: potency is the fitted concentration of half-maximal effect
Summary of the method: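 HLA-B HiBit myoblasts, dexamethasone-free medium + 4 ng/ml IFN-b, 24 h compound, 11-pt 1:3 from 46 uM final. Readout: Nano-Glo HiBiT lytic luminescence after 10 min lysis, RT.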

[13] = biological target: Calcium and integrin-binding protein 1 (Homo sapiens) (UniProt Q99828); assay: Confirmatory qHTS for Identification of Calcium Integrin Binding Protein 1 (CIB1) Competitor (AID 1508617); details: CIB1 binding competition assay, biochemical qHTS; series mostly up to 114 µM; note: % is set by controls: 0 for no effect and ±100 for the full control effect; nearly all actives have a fitted effect of over 65% in size
Summary of the method: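 Fluorescence polarization competition: CIB1-GST (1 uM final) in 5 mM HEPES pH 7.4, 125 mM NaCl, 5 mM CaCl2, 0.01% Tween20 preincubated 15 min RT with compound (up to 114 uM), then FITC-alphaIIb peptide (100 nM) added, 15 min RT.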

[14] = Confirmatory qHTS for small molecule stabilizers of the endoplasmic reticulum resident proteome: Secreted ER Calcium Modulated Protein (SERCaMP) assay (AID 1508628); details: SERCaMP secreted luciferase ER calcium/proteostasis reporter; series mostly up to 76.3 µM; note: % is set by controls: 0 for no effect and ±100 for the full control effect; nearly all actives have a fitted effect of over 40% in size
Summary of the method: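 GLuc-SERCaMP-expressing SH-SY5Y cells, pretreated 16 h with compound, are challenged with thapsigargin to empty ER calcium stores; after 4 h, coelenterazine is added directly to the medium and luminescence is imaged.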

[15] = Cell Viability qHTS for small molecule stabilizers of the endoplasmic reticulum resident proteome (AID 1508629); details: cell viability counter-screen, 100 nM thapsigargin for final 4 h

Sequence of Protein phosphatase 1D (Homo sapiens) (O15297 whole entry, looked up): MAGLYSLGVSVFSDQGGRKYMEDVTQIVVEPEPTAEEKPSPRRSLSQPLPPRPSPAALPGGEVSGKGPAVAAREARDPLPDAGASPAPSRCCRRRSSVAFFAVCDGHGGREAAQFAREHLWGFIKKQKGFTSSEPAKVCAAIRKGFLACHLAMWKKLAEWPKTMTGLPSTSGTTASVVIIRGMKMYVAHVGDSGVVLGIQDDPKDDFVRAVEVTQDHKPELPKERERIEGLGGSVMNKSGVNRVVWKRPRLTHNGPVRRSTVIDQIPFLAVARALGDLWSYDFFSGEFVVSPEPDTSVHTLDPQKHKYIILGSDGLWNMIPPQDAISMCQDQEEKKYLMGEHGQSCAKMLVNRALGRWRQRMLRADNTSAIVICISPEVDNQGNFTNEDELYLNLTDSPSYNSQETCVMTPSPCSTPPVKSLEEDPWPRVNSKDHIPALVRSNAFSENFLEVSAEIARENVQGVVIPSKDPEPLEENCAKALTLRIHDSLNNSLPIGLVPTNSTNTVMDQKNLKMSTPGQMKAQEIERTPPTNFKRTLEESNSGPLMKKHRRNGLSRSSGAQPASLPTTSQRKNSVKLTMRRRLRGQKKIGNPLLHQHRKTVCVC
Sequence of Calcium and integrin-binding protein 1 (Homo sapiens) (Q99828 whole entry, looked up): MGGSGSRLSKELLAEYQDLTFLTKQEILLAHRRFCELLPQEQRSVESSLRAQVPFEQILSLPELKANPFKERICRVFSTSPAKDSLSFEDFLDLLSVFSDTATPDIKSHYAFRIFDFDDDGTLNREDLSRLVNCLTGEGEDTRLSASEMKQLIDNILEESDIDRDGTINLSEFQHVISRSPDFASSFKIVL

CCOC(=O)N1CCC(=C2c3ccc(Cl)cc3CCc3cccnc32)CC1
active: Potency [7] 35.5 µM
inactive: Potency [1] | outcome [2] | Potency [3] | outcome [4] | outcome [5] | outcome [6]

CNC(=O)c1ccccc1Sc1ccc2c(/C=C/c3ccccn3)n[nH]c2c1
inactive: outcome [8] | Potency [3] | outcome [4] | outcome [9] | Potency [10]

O=C(O)CCc1ccc(NCc2cccc(Oc3ccccc3)c2)cc1
inactive: Potency [1] | outcome [2] | outcome [9] | Potency [11]

Nc1nc2[nH]cc(CCc3ccc(C(=O)N[C@@H](CCC(=O)O)C(=O)O)cc3)c2c(=O)[nH]1
inactive: Potency [12] | outcome [9] | Potency [11]

O=C1CCCC2=C1C(c1[nH]ncc1Cl)N=C(Nc1nc3ccccc3o1)N2 (stereo not drawn)
inactive: Potency [12] | Potency [13] | outcome [9]

CCCn1c(=O)c2[nH]c(C34CC5CC3C[C@@H](C5)C4)nc2n(CCC)c1=O
inactive: Potency [12] | outcome [9] | Potency [11]

COc1ccc(CCN2CCN(CCCc3ccccc3)CC2)cc1OC
inactive: Potency [12] | outcome [9]

c1ccc(-c2nn3c(c2-c2ccnc4cc(OCCN5CCOCC5)ccc24)CCC3)nc1
inactive: Potency [12] | outcome [9] | Potency [11]

NC(=O)c1ccc(I)c([N+](=O)[O-])c1
inactive: Potency [12] | outcome [9] | Potency [11]

CN(C)C(=O)c1ccc(S(=O)(=O)c2ccc(NC(=O)[C@@](C)(O)C(F)(F)F)c(Cl)c2)cc1
inactive: Potency [12] | outcome [9] | Potency [11]

CC[C@H](Nc1ncnc2nc[nH]c12)c1nc2cccc(F)c2c(=O)n1-c1ccccc1
inactive: Potency [12] | outcome [9]

Nc1nc2c(ncn2COCCO)c(=O)[nH]1
inactive: outcome [2] | Potency [3] | outcome [4] | outcome [6] | outcome [9] | Potency [7] | Potency [14] | max response [15] 1.71% | Potency [11] | Potency [10]

CCC(=O)N[C@H]1CC[C@H](C(=O)N(C)c2ccc(-c3nc4ccccc4o3)cc2)C1
inactive: Potency [12] | outcome [9]

NC(=O)c1ccc(-c2nc(-c3ccc4c(c3)OCCO4)c(-c3ccccn3)[nH]2)cc1
inactive: Potency [12] | outcome [9] | Potency [11]

COc1ccc(-c2c(-c3ccc(O)cc3O)n[nH]c2C)cc1
inactive: Potency [12] | outcome [9] | Potency [11]

CC(c1cc2ccccc2s1)N(O)C(N)=O (stereo not drawn)
inactive: Potency [12] | outcome [4] | outcome [6] | outcome [9] | Potency [10]

COc1ccc(COc2cc3oc(=O)c4cc(C(C)O)ccc4c3cc2OC)cc1 (stereo not drawn)
inactive: Potency [12] | outcome [9] | Potency [11]

Cc1cc(Nc2nc(N[C@@H](C)c3ncc(F)cn3)ncc2Cl)n[nH]1
active: Potency [12] 1.04 µM
inactive: outcome [9]

CNC(=O)c1ccc(C)c(-n2c(C)cc(OCc3ccc(F)cc3F)c(Br)c2=O)c1
inactive: Potency [12] | outcome [9]
